# In PubChem BioAssay (EPA / NIEHS):
# Active and inactive are the calls of the source. Rule for the calls: active = hit-call score of the fitted dose curve at least 0.9, where 1 is the maximum; inactive = score below 0.9.
# Experiment: CCTE_Harrill_HTTr_Apoptosis_MCF7: CCTE's 6-hour Apoptosis Assessment for the High-Throughput Transcriptomics (HTTr) Platform, in MCF-7 cells cultured in DMEM + 10% fetal bovine serum, Harrill Lab (AID 2284011)
# Excerpt: This is a cell-based assay that evaluates apoptosis using high content imaging to evaluate activation of caspase-3/7 using the CellEvent Caspase 3/7 Green detection reagent in 384-well format.One of seven assay components measured from the CCTE_Harrill_HTTr_Apoptosis assay. This was part of a full screening experiment. This is a cell-based assay that evaluates apoptosis in MCF-7 cells cultured in DMEM + 10% fetal bovine serum. High content imaging is used to evaluate activation of caspase-3/7 using the CellEvent Caspase 3/7 Green detection reagent. Measurements are taken at 6 hours after chemical dosing in 384-well format.The assay component endpoint CCTE_Harrill_HTTr_Apoptosis_MCF7 was analyzed with bidirectional fitting relation to DMSO as the negative control and baseline of activity. Using a type of viability reporter, gain-of-signal activity can be used to evaluate activation of caspase-3/7 using the CellEvent Caspase 3/7 Green detection reagent to understand changes in apoptosis. To generalize the intended target to other relatable targets, this assay endpoint is annotated to cell cycle, where the subfamily is apoptosis.
# Chemicals were tested in MCF7 cells in an eight point dilution series with a six hour exposure duration.
row,Structure (SMILES),outcome
1,Cc1cc(Cl)ccc1OCC(=O)O,inactive
2,COc1ccc(C(c2ccc(OC)cc2)C(Cl)(Cl)Cl)cc1,inactive
3,CCCC1COC(Cn2cncn2)(c2ccc(Cl)cc2Cl)O1 (stereo not given),inactive
4,O=C(Nc1ccccc1)Nc1ccnc(Cl)c1,inactive
5,CNC(=O)ON=CC(C)(C)SC,inactive
6,CC(C)(C)c1ccc(CSc2cnn(C(C)(C)C)c(=O)c2Cl)cc1,inactive
7,CON(C)C(=O)Nc1ccc(Cl)c(Cl)c1,inactive
8,COC(=O)N(OC)c1ccccc1COc1ccn(-c2ccc(Cl)cc2)n1,inactive
9,CCON=C(CC)C1=C(O)CC(c2c(C)cc(C)cc2C)CC1=O (stereo not given),inactive
10,CC(C)Oc1cc(-n2nc(C(C)(C)C)oc2=O)c(Cl)cc1Cl,inactive
11,CN(C)C(=S)SSC(=S)N(C)C,inactive
12,CNC(=S)S,inactive
13,CCCCOC(=O)c1ccccc1C(=O)OCCCC,inactive
14,COP(N)(=O)SC (stereo not given),inactive
15,N#Cc1nn(-c2c(Cl)cc(C(F)(F)F)cc2Cl)c(N)c1S(=O)C(F)(F)F (stereo not given),inactive
16,O=C(O)COc1nc(Cl)c(Cl)cc1Cl,inactive
17,CCc1nn(C)c(C(=O)NCc2ccc(C(C)(C)C)cc2)c1Cl,inactive
18,Fc1ccc(Oc2ccnc3cc(Cl)cc(Cl)c23)cc1,inactive
19,C=CC1(C)OC(=O)N(c2cc(Cl)cc(Cl)c2)C1=O (stereo not given),inactive
20,N#CC(CCc1ccc(Cl)cc1)(Cn1cncn1)c1ccccc1 (stereo not given),inactive

row,Structure (SMILES),outcome
1,CO/C=C(/C(=O)OC)c1ccccc1Oc1cc(Oc2ccccc2C#N)ncn1,inactive
2,C=CCC1=C(C)[C@@H](OC(=O)[C@@H]2[C@@H](C=C(C)C)C2(C)C)CC1=O,inactive
3,CC1=C(C(=O)Nc2ccccc2)SCCO1,inactive
4,CCOP(=S)(OCC)SCn1c(=O)oc2cc(Cl)ccc21,inactive
5,COc1nc(NC(C)C)nc(NC(C)C)n1,inactive
6,CC(Oc1ccc(Cl)cc1Cl)C(=O)O (stereo not given),inactive
7,COc1cnc(OC)n2nc(NS(=O)(=O)c3c(OCC(F)F)cccc3C(F)(F)F)nc12,inactive
8,COP(=S)(OC)Oc1nc(Cl)c(Cl)cc1Cl,inactive
9,CS/C(C)=N/OC(=O)N(C)SN(C)C(=O)O/N=C(\C)SC,inactive
10,C=CCC1=C(C)C(OC(=O)C2C(C=C(C)C)C2(C)C)CC1=O (stereo not given),inactive
11,O=C(O)c1nc(Cl)ccc1Cl,inactive
12,CCOC(=O)CC(SP(=S)(OC)OC)C(=O)OCC (stereo not given),inactive
13,CCCCC(CC)COC(=O)c1ccccc1C(=O)OCC(CC)CCCC (stereo not given),inactive
14,CC(C)C1(C)N=C(c2nc3ccccc3cc2C(=O)O)NC1=O (stereo not given),inactive
15,CCOC(=O)C(Cl)Cc1cc(-n2nc(C)n(C(F)F)c2=O)c(F)cc1Cl (stereo not given),inactive
16,CCCCNC(=O)n1c(NC(=O)OC)nc2ccccc21,inactive
17,CCNc1nc(Cl)nc(NCC)n1,inactive
18,Cc1c(F)c(F)c(COC(=O)C2C(/C=C(\Cl)C(F)(F)F)C2(C)C)c(F)c1F (stereo not given),inactive
19,OC(c1ccc(Cl)cc1)(c1cncnc1)c1ccccc1Cl (stereo not given),inactive
20,COC(=O)C=C(C)OP(=O)(OC)OC,inactive
